High-throughput results: PubChem, several laboratories
Beta cell apopt – inhibitors of cytokine-induced beta cell apoptosis, primary screen, luminescence; INS-1E cytokine-induced death, ATP luminescence, 48 h; percent of positive-control rescue, neutral wells zero; 300,000 compounds, 0.8% hits; AID 435005, 2010; protection from apoptosis, % (concentration not given with the values);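 active = Every replicate reaches about 75%, or at least half do and their mean reaches it too, limit read from the data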;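 note: higher means more ATP so stronger rescue from cytokine killing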
Mdm2 MdmX PPI – inhibitors of human Mdm2-MdmX association, primary screen, cell-based, luminescence, split luciferase, SaOS-2, uHTS; SaOS-2 split-luciferase Mdm2/MdmX complementation; inhibition, % at 8 µM; 330,000 compounds, 3% hits;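 active = inhibition of at least 50% at 8 µM in the primary screen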
A1 inh – caspase 3/7 activation in MEF A1-2A-BIM cells, primary screen, A1 inhibitor project, cell-based, luminescence, HTS | Caspase-Glo 3/7 luminescence, 3 h; percent of clofoctol response, vehicle zero | 330,000 compounds, 0.066% hits | caspase activation, % (no concentration beside the values);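 active = over half of replicate activation scores above 10%, or exactly half above 10 with the replicate mean above 10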
aSyn UTR inh – MLPCN primary screen, SNCA 5' untranslated region | alpha-synuclein 5'UTR reporter, inhibitor activity | inhibition, % (tested at 7.5 µM) | 300,000 compounds, 0.82% hits; in the data active = inhibition above about 60%;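 note: H4 neuroglioblastoma cells stably carrying SNCA 5'UTR luciferase fusion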
CSC inhib – cancer stem cell viability inhibitors, primary screen, luminescence; inhibition, % at 7.5 µM; 300,000 compounds, 1.1% hits; cancer stem cell-like cells viability; in the data active = inhibition above about 75%; tested in HMLE shEcad cells
Each line names hits and unclear results; the compound was inactive in the other large screens. In the library only some 4.1% were active in any assay of this set; here they are far more common.

COc1ccc(CCn2c(=N)c(C(=O)NCC3CCCO3)cc3c(=O)n4ccccc4nc32)cc1 (stereo not drawn)	none
CCOC(=O)C1(C)NC(c2cccc(C)c2)C2C(=O)N(c3ccccc3)C(=O)C21 (stereo not drawn)	none
O=S(=O)(Nc1ccc(-n2cccc2)cc1)c1ccc(Cl)c(Cl)c1	CSC inhib 83.9 (no result: aSyn UTR inh)
CC1CC(C)CN(C(=O)C(C)N2CCN(S(=O)(=O)c3ccc(Br)s3)CC2)C1 (stereo not drawn)	none (no result: aSyn UTR inh)
Cc1cc(C)c2c(N)c3cccc(C)c3nc2n1	Beta cell apopt 98 (no result: Mdm2 MdmX PPI)
O=C1N=c2ccccc2=C1c1c(O)n(-c2cccc(F)c2)[nH]c1=O	CSC inhib 83 (no result: Mdm2 MdmX PPI)
CCCN(CCC)CC(O)Cn1cc(/C=C/C(=O)c2ccccc2)c2ccccc21 (stereo not drawn)	none (no result: Beta cell apopt, Mdm2 MdmX PPI, A1 inh, CSC inhib)
COc1ccc(/C=C/C(O)=C2/C(=O)NC3(C)CC2c2ccccc2O3)c(OC)c1OC (stereo not drawn)	none
c1ccc(-c2cn3nc(-c4ccccc4)cnc3n2)cc1	none (no result: Mdm2 MdmX PPI, aSyn UTR inh)
O=C(c1ccco1)c1coc2c1cc(O)c1ccccc12	Beta cell apopt 100
CCCCC1CCC(c2nc(-c3ccccn3)no2)CC1 (stereo not drawn)	aSyn UTR inh 97
O=[N+]([O-])c1cccnc1N/N=C/c1ccccc1O	Beta cell apopt 110
Cc1cccn2c(Nc3ccccc3)c(-c3ccccn3)nc12	Beta cell apopt 78
O=[N+]([O-])c1ccc(O)c(/C=N/Nc2ccccn2)c1	Beta cell apopt 105, aSyn UTR inh 95, CSC inhib 118 (no result: Mdm2 MdmX PPI)
Cc1ccc(C(=O)c2cccc(N)c2)cc1C	aSyn UTR inh 82
COc1ccc(-n2c(C)cc(/C=C3\SC(=S)N(Cc4ccco4)C3=O)c2C)cc1	none (no result: Mdm2 MdmX PPI)
Cc1ccc(NC(=O)c2ccc3nsnc3c2)c(C)c1	none
Cc1cc(-c2ccc(C)c(S(=O)(=O)N3CCN(c4ccc(F)cc4)CC3)c2)on1	none
O=C(O)C1CCC(N2C(=O)c3c(Cl)c(Cl)c(Cl)c(Cl)c3C2=O)CC1 (stereo not drawn)	none (no result: Mdm2 MdmX PPI)
N=c1c2c(ncn1Cc1ccco1)Oc1cc(O)ccc1C2c1ccccc1 (stereo not drawn)	none
O=C(CN1C(=O)NC2(CCCCCC2)C1=O)NCCc1ccc(F)cc1	none (no result: Beta cell apopt, A1 inh, aSyn UTR inh, CSC inhib)
COc1cc2c(cc1OC)-c1cc(NC3CCCCCCC3)nc(=O)n1CC2	aSyn UTR inh 70 (no result: CSC inhib)
COc1cccc(Cn2nnc(C(=O)Nc3cc(Cl)ccc3OC)c2N)c1	CSC inhib 79.5
COc1cccc(OC)c1C(=O)Nc1nc(-c2ccccc2)cs1	none (no result: Beta cell apopt)
Cc1nc2ccc(NC(=O)c3ccc(Cl)c(S(=O)(=O)N(C)c4ccccc4)c3)cc2s1	none
CC(C)(C)c1ccc(C(=O)NCCOc2ccccc2)cc1	none
O=C(Nc1ccccc1)Nc1cccc2ccccc12	none
Cc1ccc(S(=O)(=O)N(C)C)cc1NC(=S)NC12CC3CC(CC(C3)C1)C2	none (no result: Beta cell apopt, Mdm2 MdmX PPI, A1 inh, CSC inhib)
O=[N+]([O-])c1ccc(N/N=C/c2sc(N3CCOCC3)nc2-c2ccccc2)c(S(=O)(=O)Nc2ccc(Cl)cc2)c1	aSyn UTR inh 75.8 (no result: Beta cell apopt, Mdm2 MdmX PPI, A1 inh, CSC inhib)
CC1=NN(c2nc(-c3ccc(F)cc3)cs2)C(=O)C1	CSC inhib 86
O=C(Nc1cccc(-n2cnnn2)c1)c1ccc(OC(F)(F)F)cc1	none
CCn1c(=S)sc2c(=O)n(CC(=O)Nc3ccc(OC)c(Cl)c3)c(C)nc21	none
Cc1cc(/C=C2/SC(=S)N(c3ccc([N+](=O)[O-])cc3)C2=O)c(C)n1-c1cccnc1	Beta cell apopt 106
CSC1=NC(C)(C)C=C(/C=C/c2ccc(Cl)cc2Cl)N1	none
Cc1ccc(S(=O)(=O)N(C)C)cc1NC(=S)NC(=O)C12CC3CC(CC(C3)C1)C2	CSC inhib 77 (no result: Beta cell apopt)
CC1CC(C)CN(c2ncc3c(n2)CC(c2ccccc2Cl)CC3=O)C1 (stereo not drawn)	CSC inhib 84
Clc1ccc(CO/N=C/c2c(-c3ccccc3)nc3n2CCS3)c(Cl)c1	CSC inhib 78
CCc1ncc(CN2CCCCC2C(=O)Nc2ccc(Oc3ccccc3)nc2)cn1 (stereo not drawn)	none
CN1/C(=C/c2cccc[n+]2CCO)Sc2ccccc21	none
CC(C)C(=O)NC(=S)/C=C1/N(C)c2ccccc2C1(C)C	Beta cell apopt 109.1
Cc1ccccc1/C=N/Nc1nc2ccccc2c(=O)n1O	none
COc1ccc(O)c(C(=O)CC(=O)c2ccc(F)cc2)c1	aSyn UTR inh 73
N/C(=N\N=C/c1ccc(Br)cc1)N/N=C\c1ccc(Br)cc1	CSC inhib 102.5
COc1ccc(/C=C2\CC/C(=C\c3ccc(OC)c(OC)c3)C2=O)cc1OC	none
CCOC(=O)c1c(-c2ccc(-c3ccccc3)cc2)csc1NC(=O)CCN1CCOCC1	CSC inhib 105.0 (no result: Mdm2 MdmX PPI)
C/C(=N\Nc1cc(-c2ccccc2)nc(-c2ccc(Br)cc2)n1)c1cccc(N)c1	none
CCN(CC(=O)Nc1ccc(NC(C)=O)cc1)C(=O)CCCOc1ccc(C(C)(C)C)cc1	Beta cell apopt 93
CC(=O)/C(=C\N(C)C)Sc1ccc(Cl)cc1	none (no result: Beta cell apopt)
COc1ccc(-c2cc([C@H]3[C@@H]4C=CCC[C@@]4(C)C(=O)N3Cc3ccccc3)ccc2F)cc1	CSC inhib 122.0
Nc1cc2c3c(cccc3c1)C(=O)N(CCN1CCCC1)C2=O	Beta cell apopt 75 (no result: Mdm2 MdmX PPI)
CSCCC1NC(=O)N(CC(=O)N2CCc3ccccc3C2)C1=O (stereo not drawn)	none (no result: aSyn UTR inh, CSC inhib)
NC(=O)CC(NC(=O)c1ccc(Br)cc1)c1ccc(N2CCCCCC2)c([N+](=O)[O-])c1 (stereo not drawn)	CSC inhib 123
COc1ccc(-n2c(-c3ccc(Br)cc3)c[n+]3c2CCCCC3)cc1	Beta cell apopt 111.1
Cc1sc2cc3c(c(C(=O)c4ccccc4)[n+]2c1C)-c1cccc2cccc-3c12	Beta cell apopt 99.5 (no result: Mdm2 MdmX PPI)
Cc1c(/C=C2\SC(=O)N(CC(=O)Nc3ccc4c(c3)OCO4)C2=O)c2ccccc2n1C	none
CCOC(=O)c1c(N)sc2c(OCC)c(Br)ccc12	CSC inhib 79
Cc1cc([N+](=O)[O-])nn1Cc1ccc(C(=O)N/N=C/c2ccc(O)cc2O)cc1	Beta cell apopt 98, CSC inhib 117
COc1ccc(CNCc2ccc3ccccc3c2)c(OC)c1	none
Cc1ccccc1C(=O)NNS(=O)(=O)c1cccc([N+](=O)[O-])c1	none
O=C(Nc1ccccc1)Nc1cc(OCC(F)(F)F)cc(OCC(F)(F)F)c1	aSyn UTR inh 74 (no result: Beta cell apopt, Mdm2 MdmX PPI, A1 inh, CSC inhib)
COC(=O)c1ccc(CN(c2ccc(C(=O)O)c(O)c2)S(=O)(=O)c2ccc(Cl)c([N+](=O)[O-])c2)cc1	CSC inhib 92 (no result: Mdm2 MdmX PPI)
Cn1nc(C(C)(C)C)cc1C(=O)NCc1ccc2c(c1)OCO2	Beta cell apopt 117
O=C1N=C(N2CCCCC2)SC1=C1CCCC1	none
O=C(Nc1ccc(-c2nc3ccccc3s2)cc1)C1=COCCO1	aSyn UTR inh 94
O=C(N/N=C/c1cccc(O)c1)c1cc(-c2ccc3c(c2)OCO3)n[nH]1	CSC inhib 76
COc1cccc(CN2CC(C(=O)NCc3cccc(N4CCCC4)c3)CCC2=O)c1 (stereo not drawn)	none
CC(=O)c1c(C)[nH]c(C(=O)OCC(=O)c2ccc(C)s2)c1C	none (no result: aSyn UTR inh)
CC(C)n1cnc2c(NCc3ccc(S(N)(=O)=O)cc3)nc(NCc3ccc(S(N)(=O)=O)cc3)nc21	none
